Data on 14 compounds can be found in ChEMBL document CHEMBL3988442, “University of Dundee, Small-Polar-MMV Screening Library” (2021).

For some assays here: Entries with a potency or affinity are not part of this list.

Common to all, as to parameters: scale not given: direction of the effect not stated beside the values
Assay [1] deals with Protein translocase subunit SecA (Escherichia coli (strain K12)) (UniProt P10408). The experiment in a line: Assay to Identify E. coli SecA ATPase Inhibitors. In kind it is functional. To be noted: 30 µM.
In assay [2] the target is T1, Ubiquitin-activating enzyme e1, putative (Leishmania donovani (strain BPK282A1)) (UniProt E9BSI1).
T1 sequence (whole entry): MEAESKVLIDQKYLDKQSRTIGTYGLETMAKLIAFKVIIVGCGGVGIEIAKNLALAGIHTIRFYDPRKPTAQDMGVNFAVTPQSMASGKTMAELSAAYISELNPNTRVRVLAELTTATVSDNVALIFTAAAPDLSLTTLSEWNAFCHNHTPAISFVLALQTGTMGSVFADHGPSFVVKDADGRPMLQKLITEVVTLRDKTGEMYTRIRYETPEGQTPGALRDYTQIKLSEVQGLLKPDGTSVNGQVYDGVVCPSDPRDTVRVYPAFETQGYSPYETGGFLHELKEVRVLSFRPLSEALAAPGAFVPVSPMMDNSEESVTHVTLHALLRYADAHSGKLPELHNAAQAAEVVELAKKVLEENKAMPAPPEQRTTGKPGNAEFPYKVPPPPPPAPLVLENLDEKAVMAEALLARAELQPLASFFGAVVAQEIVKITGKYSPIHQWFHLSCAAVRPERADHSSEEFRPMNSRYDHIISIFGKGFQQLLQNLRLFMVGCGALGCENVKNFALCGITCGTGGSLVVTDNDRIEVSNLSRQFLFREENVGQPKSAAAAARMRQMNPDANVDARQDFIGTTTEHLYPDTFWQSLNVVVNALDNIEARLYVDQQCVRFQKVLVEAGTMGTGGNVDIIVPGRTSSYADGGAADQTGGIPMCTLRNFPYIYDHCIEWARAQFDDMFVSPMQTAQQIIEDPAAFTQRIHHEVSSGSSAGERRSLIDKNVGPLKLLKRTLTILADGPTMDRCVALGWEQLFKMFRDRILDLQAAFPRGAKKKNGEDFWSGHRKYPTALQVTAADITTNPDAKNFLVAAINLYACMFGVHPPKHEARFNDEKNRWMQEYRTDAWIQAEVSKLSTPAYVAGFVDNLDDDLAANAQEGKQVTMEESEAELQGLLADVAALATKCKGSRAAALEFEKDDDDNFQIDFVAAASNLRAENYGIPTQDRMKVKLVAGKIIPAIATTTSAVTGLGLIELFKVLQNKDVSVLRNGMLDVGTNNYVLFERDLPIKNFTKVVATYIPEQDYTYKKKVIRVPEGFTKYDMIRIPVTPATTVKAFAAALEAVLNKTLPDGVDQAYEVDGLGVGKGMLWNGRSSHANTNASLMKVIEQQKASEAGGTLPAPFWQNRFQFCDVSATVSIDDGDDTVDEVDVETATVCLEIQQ
The experiment in a line: Leishmania donovani Ubiquitin Activating Enzyme (LdE1). The assay is classed as functional. To be noted: 30 µM.

The target in assay [3] is Sialic acid-binding Ig-like lectin 9 (Homo sapiens) (UniProt Q9Y336). The experiment in a line: Hs-Siglec9 ALPHAscreen SOP 20170721. The note with it: 10 µM. A general note: Bead proximity is the source of the signal in Alpha formats.
The next assay has as its system Trypanosoma cruzi. The experiment in a line: Trypanosoma cruzi phosphomannomutase and mannose-1-phosphate guanylyltransferase assay. To be noted: 10 µM. The assay is classed as functional.
Assay [4] addresses T2, Arginase-2, mitochondrial (Homo sapiens) (UniProt P78540).
T2 sequence (whole entry): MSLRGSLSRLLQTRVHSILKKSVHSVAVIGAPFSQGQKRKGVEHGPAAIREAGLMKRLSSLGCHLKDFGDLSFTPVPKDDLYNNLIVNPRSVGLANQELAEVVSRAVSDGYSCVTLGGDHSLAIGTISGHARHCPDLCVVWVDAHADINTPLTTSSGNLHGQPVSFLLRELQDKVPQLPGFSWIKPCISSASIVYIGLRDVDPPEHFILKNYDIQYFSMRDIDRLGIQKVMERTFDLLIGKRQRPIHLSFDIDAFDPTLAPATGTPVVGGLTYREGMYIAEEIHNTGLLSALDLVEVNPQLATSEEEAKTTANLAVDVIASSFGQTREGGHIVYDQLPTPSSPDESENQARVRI
The experiment in a line: in vitro enzyme assay to detect the production of urea directly proportional to the activity of Arginase II. Also: in the data most compounds retested in dose-response had high values. The assay is classed as functional. The note with it: 33.3 µM.

In assay [5] the target is T3, Proteasome subunit beta (Trypanosoma cruzi) (UniProt O96673).
T3 sequence (whole entry): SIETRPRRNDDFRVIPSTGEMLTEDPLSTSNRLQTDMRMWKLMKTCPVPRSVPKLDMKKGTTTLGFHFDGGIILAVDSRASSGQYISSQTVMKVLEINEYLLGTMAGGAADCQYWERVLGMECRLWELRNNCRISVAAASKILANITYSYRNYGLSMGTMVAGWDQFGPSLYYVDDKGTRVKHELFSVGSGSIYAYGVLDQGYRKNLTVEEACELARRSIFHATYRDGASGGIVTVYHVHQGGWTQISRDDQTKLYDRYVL
The experiment in a line: Trypanosoma cruzi proteasome chymotrypsin-like activity (TcProtChymo) assay. Also: in the data most compounds retested in dose-response had high values. In kind it is functional. To be noted: 9.37 µM.

For another assay, the species on record is Homo sapiens. The experiment in a line: To identify inhibition of the IFN signalling (Jak-Stat) pathway via expression of an eGFP reporter gene under the control of an IFN-stimulated response element (ISRE) containing MxA promoter. In kind it is functional. To be noted: 30 µM.
In assay [6] the target is T4, Tyrosyl-tRNA synthetase, putative (Trypanosoma cruzi (strain CL Brener)) (UniProt Q4DSP6).
T4 sequence (whole entry): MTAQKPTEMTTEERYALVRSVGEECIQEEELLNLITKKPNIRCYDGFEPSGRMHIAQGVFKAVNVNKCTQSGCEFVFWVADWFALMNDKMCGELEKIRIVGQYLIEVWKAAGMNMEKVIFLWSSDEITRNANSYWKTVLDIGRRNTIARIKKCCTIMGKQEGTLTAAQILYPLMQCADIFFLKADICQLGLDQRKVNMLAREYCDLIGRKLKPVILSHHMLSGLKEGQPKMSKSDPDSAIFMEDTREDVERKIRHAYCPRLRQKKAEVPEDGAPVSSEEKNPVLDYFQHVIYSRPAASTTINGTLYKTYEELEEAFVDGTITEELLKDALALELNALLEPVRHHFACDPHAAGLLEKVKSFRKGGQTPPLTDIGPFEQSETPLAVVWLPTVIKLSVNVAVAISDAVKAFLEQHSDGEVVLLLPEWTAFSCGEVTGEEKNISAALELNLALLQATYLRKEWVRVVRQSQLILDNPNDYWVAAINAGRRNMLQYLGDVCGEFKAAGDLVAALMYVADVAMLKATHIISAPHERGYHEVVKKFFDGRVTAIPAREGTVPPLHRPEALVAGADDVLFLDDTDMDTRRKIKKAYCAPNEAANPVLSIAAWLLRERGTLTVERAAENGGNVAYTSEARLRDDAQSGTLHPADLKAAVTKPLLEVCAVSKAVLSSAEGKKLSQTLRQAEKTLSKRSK
The experiment in a line: Trypanosoma cruzi tyrosyl tRNA synthetase (TcYRS) _High Tyrosine SOP. Also: in the data most compounds retested in dose-response had high values. The assay is classed as functional. To be noted: 30 µM.

For assay [7], the target named is T4, Tyrosyl-tRNA synthetase, putative (Trypanosoma cruzi (strain CL Brener)). The experiment in a line: Trypanosoma cruzi tyrosyl tRNA synthetase (TcYRS) SOP. The assay is classed as functional. The note with it: 30 µM.
Assay [8] concerns the target Chromo domain-containing protein 1 (Saccharomyces cerevisiae (strain ATCC 204508 / S288c) (Baker's yeast)) (UniProt P32657). The experiment in a line: ScCHD-1 Enzyme Inhibition Assay. Also: in the data most compounds retested in dose-response had high values. The assay is classed as functional. To be noted: 30 µM.

Sequence of Chromo domain-containing protein 1 (Saccharomyces cerevisiae (strain ATCC 204508 / S288c) (Baker's yeast)) (P32657 whole entry, the tested form may be a part): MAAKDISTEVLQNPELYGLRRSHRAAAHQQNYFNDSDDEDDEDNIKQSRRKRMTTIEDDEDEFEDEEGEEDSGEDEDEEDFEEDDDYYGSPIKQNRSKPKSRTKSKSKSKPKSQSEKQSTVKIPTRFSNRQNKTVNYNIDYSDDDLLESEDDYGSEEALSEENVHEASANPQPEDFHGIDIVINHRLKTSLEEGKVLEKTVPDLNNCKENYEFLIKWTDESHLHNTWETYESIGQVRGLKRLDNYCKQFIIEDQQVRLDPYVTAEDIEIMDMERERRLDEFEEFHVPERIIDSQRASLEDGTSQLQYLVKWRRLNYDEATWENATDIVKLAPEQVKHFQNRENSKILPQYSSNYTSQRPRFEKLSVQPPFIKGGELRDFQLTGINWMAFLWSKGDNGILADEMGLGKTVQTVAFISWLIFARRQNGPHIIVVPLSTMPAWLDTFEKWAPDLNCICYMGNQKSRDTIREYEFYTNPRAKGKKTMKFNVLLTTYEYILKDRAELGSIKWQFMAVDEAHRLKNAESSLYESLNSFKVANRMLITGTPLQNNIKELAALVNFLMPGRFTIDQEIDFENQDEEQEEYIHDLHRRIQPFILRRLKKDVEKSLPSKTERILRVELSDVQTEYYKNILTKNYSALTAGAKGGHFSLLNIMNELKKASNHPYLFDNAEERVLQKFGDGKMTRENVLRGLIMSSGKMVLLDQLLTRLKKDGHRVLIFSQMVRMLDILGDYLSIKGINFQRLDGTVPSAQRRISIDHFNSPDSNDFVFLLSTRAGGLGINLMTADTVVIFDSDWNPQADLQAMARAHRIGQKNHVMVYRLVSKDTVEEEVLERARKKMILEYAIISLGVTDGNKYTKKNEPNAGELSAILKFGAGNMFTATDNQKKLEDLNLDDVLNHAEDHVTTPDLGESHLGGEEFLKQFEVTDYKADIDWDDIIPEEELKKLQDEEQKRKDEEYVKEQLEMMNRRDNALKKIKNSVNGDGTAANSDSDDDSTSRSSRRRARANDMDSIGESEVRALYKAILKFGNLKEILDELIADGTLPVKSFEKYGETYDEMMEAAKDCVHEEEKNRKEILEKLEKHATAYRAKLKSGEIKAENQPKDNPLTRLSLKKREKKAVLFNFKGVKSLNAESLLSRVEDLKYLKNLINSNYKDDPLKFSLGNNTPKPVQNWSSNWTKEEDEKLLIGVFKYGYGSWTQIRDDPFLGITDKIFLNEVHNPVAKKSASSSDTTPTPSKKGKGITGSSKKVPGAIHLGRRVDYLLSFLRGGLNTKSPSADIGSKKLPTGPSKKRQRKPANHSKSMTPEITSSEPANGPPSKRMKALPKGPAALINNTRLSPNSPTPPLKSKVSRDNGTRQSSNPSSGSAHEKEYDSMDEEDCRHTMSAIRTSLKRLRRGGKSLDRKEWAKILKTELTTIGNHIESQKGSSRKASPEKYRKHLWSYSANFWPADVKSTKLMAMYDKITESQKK
Sequence of Protein translocase subunit SecA (Escherichia coli (strain K12)) (P10408 whole entry): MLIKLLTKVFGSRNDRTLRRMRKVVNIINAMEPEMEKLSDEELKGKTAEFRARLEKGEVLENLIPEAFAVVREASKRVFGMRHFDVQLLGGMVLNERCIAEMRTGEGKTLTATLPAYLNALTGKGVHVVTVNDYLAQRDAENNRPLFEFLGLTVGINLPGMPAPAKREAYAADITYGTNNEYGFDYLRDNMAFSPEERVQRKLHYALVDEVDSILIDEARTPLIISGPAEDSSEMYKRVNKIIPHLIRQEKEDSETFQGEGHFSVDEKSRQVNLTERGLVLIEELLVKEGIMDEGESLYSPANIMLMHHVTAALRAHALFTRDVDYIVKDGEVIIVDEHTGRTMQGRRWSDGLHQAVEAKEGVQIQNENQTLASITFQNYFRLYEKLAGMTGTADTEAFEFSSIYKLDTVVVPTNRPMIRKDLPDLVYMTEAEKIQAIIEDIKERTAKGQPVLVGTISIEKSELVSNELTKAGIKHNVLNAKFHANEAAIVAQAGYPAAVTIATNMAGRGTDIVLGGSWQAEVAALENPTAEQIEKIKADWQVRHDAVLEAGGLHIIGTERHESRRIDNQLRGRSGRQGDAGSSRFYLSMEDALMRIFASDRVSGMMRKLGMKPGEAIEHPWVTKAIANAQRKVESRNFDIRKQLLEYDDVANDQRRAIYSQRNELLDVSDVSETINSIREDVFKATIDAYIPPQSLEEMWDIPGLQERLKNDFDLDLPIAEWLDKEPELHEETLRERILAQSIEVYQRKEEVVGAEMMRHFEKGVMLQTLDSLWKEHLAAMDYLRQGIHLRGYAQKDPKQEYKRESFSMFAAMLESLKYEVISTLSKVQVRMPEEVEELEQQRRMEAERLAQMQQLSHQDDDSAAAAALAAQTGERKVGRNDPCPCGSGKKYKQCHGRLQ
Sequence of Sialic acid-binding Ig-like lectin 9 (Homo sapiens) (Q9Y336 whole entry): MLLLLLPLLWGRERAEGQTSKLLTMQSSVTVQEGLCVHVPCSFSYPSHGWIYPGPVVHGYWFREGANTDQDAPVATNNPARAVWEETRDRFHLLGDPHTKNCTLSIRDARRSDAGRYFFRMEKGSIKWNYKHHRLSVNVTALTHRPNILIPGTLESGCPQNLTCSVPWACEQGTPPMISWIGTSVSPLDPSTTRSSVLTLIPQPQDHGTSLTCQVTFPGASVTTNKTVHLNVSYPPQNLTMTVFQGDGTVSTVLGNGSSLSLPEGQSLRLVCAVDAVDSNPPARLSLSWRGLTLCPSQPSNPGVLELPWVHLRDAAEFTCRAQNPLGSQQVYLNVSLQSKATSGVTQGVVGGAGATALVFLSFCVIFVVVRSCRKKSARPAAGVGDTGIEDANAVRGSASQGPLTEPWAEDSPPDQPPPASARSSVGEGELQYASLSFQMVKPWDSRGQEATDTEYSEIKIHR

For `Cc1ccc2cc(C(=O)NCCn3nc4ccccn4c3=O)[nH]c2c1`, the Percent Effect was -1.72% in [1]; 10.3% in assay [2]; -11.1% in assay [3]; -8.36% with Trypanosoma cruzi; 1.23% in assay [4]; 16.3% in assay [5]. Besides, the Percent Effect in the assay filed under Homo sapiens is 19.6%; in [6] it was -1.44%; in assay [7], 1.21%; in [8], -7.76%.

As to `CCCOCCCNc1nccc(-c2cn(C)nc2C)n1`, the Percent Effect is -7.46% in assay [1]; 0% in [2]; 9.13% in assay [3]; 12.5% in the assay with Trypanosoma cruzi; -3.85% in [4]; 13.7% in [5]. The Percent Effect is 36.5% in the assay listed under Homo sapiens, 5.85% in assay [6], 17.1% in [7] and -2.61% in assay [8].

For the compound `Cc1nc(C2CCCN2Cc2ncc(C(C)C)o2)no1` (stereo not given), the Percent Effect in assay [1] was -0.503%; in assay [2], 2.67%; in assay [3], -1.37%; in the assay on Trypanosoma cruzi it was -0.803%; in assay [4], -0.444%; in [5], 1.44%. Moreover, the Percent Effect in the assay listed under Homo sapiens is 13.4%; in assay [6], -1.58%; in assay [7] it was -5.13%; in assay [8], -7.52%.

Turning to `Cc1ccccc1N1CC2(CCN(S(=O)(=O)C3CC3)C2)CC1=O` (stereo not given), the Percent Effect in assay [1] was 0.787%; in assay [2], 16.9%; in assay [3] it was -5.74%; with Trypanosoma cruzi, -5.07%; in assay [4], 4.57%; in assay [5], 17.4%. Besides, the Percent Effect in the assay listed under Homo sapiens is 11.8%; in [6], 3.87%; in assay [7], 10%; in assay [8], -8.76%.

`Cc1ccc(S(=O)(=O)N2CCOc3ccccc32)cc1C(=O)O`: the Percent Effect is -0.902% in assay [1]; -5.13% in [2]; -13.7% in [3]; -1.03% in the assay on Trypanosoma cruzi; 1.23% in [4]; 11.5% in assay [5]. The Percent Effect in the assay filed under Homo sapiens was 1.07%; in [6], -7.18%; in assay [7] it was 6.02%; in assay [8], -6.35%.

With `Cc1cc(-c2cnn(CCNC(=O)C3CC3)c2C2CC2)on1`, the Percent Effect in assay [1] was -4.16%; in [2] it was 4%; in assay [3] it was -5.41%; in the assay on Trypanosoma cruzi, -1.77%; in assay [4] it was -1.77%; in assay [5], 5.91%. The Percent Effect in the assay filed under Homo sapiens was 17.8%; in [6] it was -3.17%; in assay [7], 0%; in [8] it was -25.2%.

Regarding `Cc1nc(CN2CCN(Cc3nccn3C)CC2)no1`, the Percent Effect in assay [1] is -4.99%; in assay [2] it was 8%; in assay [3] it was -1.66%; in the assay with Trypanosoma cruzi, 3.21%; in [4], -1.77%; in assay [5], 4.16%. Further, the Percent Effect is 11.1% in the assay filed under Homo sapiens, 5.79% in [6], 15.4% in [7] and -11.3% in assay [8].

For `OC(COc1ccccc1)CN1CCc2c(ncn2C2CC2)C1` (stereo not given), the Percent Effect in assay [1] was -6.24%; in assay [2], 8%; in [3] it was 5.27%; in the assay with Trypanosoma cruzi it was -6.02%; in [4] it was -1.77%; in [5] it was 3.65%. For the same compound, the Percent Effect in the assay listed under Homo sapiens was 15.6%; in assay [6], 5.79%; in assay [7] it was 7.69%; in [8], -12.1%.

Consider `Cc1nnc2n1CCN(C(C(=O)NC1CC1)c1ccccc1)C2` (stereo not given), for which the Percent Effect was -3.46% in assay [1]; 2.56% in assay [2]; 6.36% in [3]; 3.47% in the assay on Trypanosoma cruzi; 3.69% in [4]; 5.72% in assay [5]. Further, the Percent Effect in the assay filed under Homo sapiens is 8.81%; in [6], 3.35%; in assay [7] it was 13.2%; in assay [8] it was -2.99%.

As for `COCCc1noc(CN2CCCC2Cn2cc(C)cn2)n1` (stereo not given), the Percent Effect in [1] is -1.35%; in assay [2], 8%; in [3] it was 1.3%; with Trypanosoma cruzi, 3.21%; in assay [4], -7.98%; in assay [5] it was 3.31%. The Percent Effect is -1.19% in the assay filed under Homo sapiens, 0.526% in assay [6], 7.69% in [7] and -7.63% in [8].

As for `Cc1cc(C2CCCN2Cc2ccn(C)c(=O)c2)no1` (stereo not given), the Percent Effect is -3.32% in assay [1]; -10.3% in [2]; 3.98% in [3]; 9.11% with Trypanosoma cruzi; 1.64% in assay [4]; 8.45% in assay [5]. Besides, the Percent Effect is 4.2% in the assay filed under Homo sapiens, 3.35% in assay [6], 8.43% in [7] and -0.427% in assay [8].

For `CCc1nccn1C1CCCN(C(=O)c2csc(COC)n2)C1` (stereo not given), the Percent Effect is -5.68% in assay [1]; 10.4% in assay [2]; 12.8% in assay [3]; -5.78% with Trypanosoma cruzi; -1.43% in [4]; 7.89% in assay [5]. The Percent Effect is 13.9% in the assay filed under Homo sapiens, 4.9% in assay [6], 9.41% in assay [7] and -5.76% in [8].

For the compound `Cc1nc[nH]c1CN1CCN(C(=O)CCC(F)(F)F)[C@H]2CS(=O)(=O)C[C@H]21`, the Percent Effect in assay [1] is -7.21%; in assay [2] it was 2.7%; in [3], 12%; with Trypanosoma cruzi it was 7.66%; in assay [4] it was 14.3%; in [5], 15.1%. The Percent Effect in the assay filed under Homo sapiens is 11.2%; in [6] it was 7.98%; in assay [7], 12.2%; in assay [8] it was -1.8%.

As to `O=C(c1ccc(OCC2CC2)nc1)N1CCCC(n2ccnc2)C1` (stereo not given), the Percent Effect is -2.4% in assay [1]; 12.8% in [2]; -6.85% in assay [3]; 2.72% in the assay with Trypanosoma cruzi; 6.97% in assay [4]; 9.64% in assay [5]. For the same compound, the Percent Effect is 5.6% in the assay listed under Homo sapiens, 8.13% in assay [6], 22.9% in assay [7] and -4.73% in [8].
